In PubChem BioAssay (EPA / NIEHS):
Calls of active or inactive are those of the source. Rule for the calls: active = hit-call score of the fitted dose curve at least 0.9, where 1 is the maximum; inactive = score below 0.9.

read-out: Tissue Factor, F3 (gene 2152); assay: BSK_LPS_TissueFactor: BioMAP Diversity Plus: LPS Assay for Tissue Factor Biomarker Activity (AID 2283084); settings: primary human HUVEC with PBMC; actives raise or lower the signal
Description: BSK_LPS is a cell-based, multiplexed-readout assay that uses umbilical vein endothelium and peripheral blood mononuclear cells, a human vascular primary cell co-culture, with measurements taken at 24 hours after chemical dosing in a 96-well plate.BSK_LPS_TissueFactor is an assay component measured in the BSK_LPS assay. It measures CD142 Tissue Factor antibody related to regulation of gene expression using ELISA technology.Data from the assay component BSK_LPS_TissueFactor was analyzed into 1 assay endpoint. This assay endpoint, BSK_LPS_TissueFactor, was analyzed with bidirectional fitting relative to DMSO as the negative control and baseline of activity. Using a type of binding reporter, gain or loss-of-signal activity can be used to understand changes in the signaling as they relate to the gene F3. Furthermore, this assay endpoint can be referred to as a primary readout, because this assay has produced multiple assay endpoints where this one serves a signaling function. To generalize the intended target to other relatable targets, this assay endpoint is annotated to the cytokine intended target family, where the subfamily is coagulation factor.
The levels of cell surface (or secreted, indicated by the prefix "s") biomarker endpoints were measured by ELISA. Overt cytotoxicity to cells in confluent adherent cultures (all systems other than the BT system) was assessed by measuring total protein levels using sulforhodamine B (SRB) staining in parallel cultures at the time of biomarker measurements, indicated as SRB endpoints. For proliferation assays for adherent cell types, individual cell types are cultured at sub-confluence and relative cell numbers quantified by SRB staining at time points optimized for each system (48 h: 3C and CASM3C systems; 72 h: BT and HDF3CGF systems; 96 h: SAg system). SRB was performed by staining cells with 0.1% SRB after fixation with 10% TCA and reading wells at 560 nm.Viability and proliferation of PBMC (T cells) was quantified by Alamar Blue reduction for the SAg and BT systems. For PBMC viability (referred to as PBMC Cytotoxicity within the assay endpoint names), cells were plated (75,000/well in a 96-well plate) and then chemical samples added for 1 h before addition of activators, SEB and TSST-1 (20 ng/mL final concentration each). Cells were incubated for 90 h. Then, Alamar Blue (20 uL/well) (Invitrogen, Cat DAL1100) was added for 6 h, and the plates were read with a fluorescence microplate reader at 546/580 nm (excitation/emission). For PBMC proliferation, cells were plated and activated as above but incubated for only 16 h prior to addition of Alamar Blue. Plates were read after 6 h.

Compound	outcome	AC50
COc1ccc(C)cc1N	inactive	–
C1CCC(SSC2CCCCC2)CC1	inactive	–
CC(=O)OCCOCCOCCOC(C)=O	inactive	–
CCCCCCCCCCCCCCCC	inactive	–
C=CCc1ccc(O)c(OC)c1	inactive	–
NC(=O)Cn1c(=O)cc(CCN2CCN(c3nccc4sccc34)CC2)c2ccc(F)cc21	inactive	–
CC1=C(/C=C/C(C)=C/C=C/C(C)=C/CO)C(C)(C)CCC1	inactive	–
CC(=O)OC/C=C(\C)CCC=C(C)C	inactive	–
CN1CCCC1=O	inactive	–
Nc1nc(N)c2nc(CNc3ccc(C(=O)N[C@@H](CCC(=O)O)C(=O)O)cc3)cnc2n1	inactive	–
CC1(C)NC(=O)NC1=O	inactive	–
CNC(=O)[C@H]1O[C@@H](n2cnc3c(NCc4cc(Cl)ccc4OCc4cc(C)no4)ncnc32)[C@H](O)[C@@H]1N	inactive	–
CC1(C)CC(N=C=O)CC(C)(CN=C=O)C1 (stereo not given)	inactive	–
COc1ccc(S(=O)(=O)N2C(=O)[C@@](c3ccccc3OC)(N3C[C@H](O)C[C@H]3C(=O)N(C)C)c3cc(Cl)ccc32)c(OC)c1	inactive	–
O=[N+]([O-])C(CO)(CO)CO	inactive	–
NS(=O)(=O)c1cc2c(cc1Cl)NCNS2(=O)=O	inactive	–
CCCCCCCCCCC	inactive	–
CN[C@H]1CC[C@@H](c2ccc(Cl)c(Cl)c2)c2ccc(S(N)(=O)=O)cc21	–	32200 nM (active)
CCNc1cccc(C)c1	inactive	–
O=c1[nH]cc(F)c(=O)[nH]1	inactive	–

Compound	outcome	AC50
CN1CCN(Cc2cc(-c3ccc4[nH]c(=O)oc4c3)co2)[C@@H](c2ccc(F)cc2)C1	inactive	–
CCCCN(CCCC)CCCC	inactive	–
CCOC(=O)C(C)(C)Oc1ccc(Cl)cc1	inactive	–
c1cc(-c2ccncc2)ccn1	inactive	–
Cc1cccc(C)c1O	inactive	–
CCCCOC(=O)CCCCCCCCC(=O)OCCCC	inactive	–
CCCCCCOCCO	inactive	–
Cc1ccc(C)c(O)c1C	inactive	–
COCCOC[C@H](CC1(C(=O)NC2CCC(C(=O)O)CC2)CCCC1)C(=O)Oc1ccc2c(c1)CCC2 (stereo not given in full)	inactive	–
CCOc1ccc2c(c1)C(C)=CC(C)(C)N2	inactive	–
Cc1ccc2ncccc2c1	inactive	–
CC=Cc1ccc(O)c(OC)c1	–	2820 nM (active)
Cc1ccc(N(C)C)cc1	inactive	–
CCOC(=O)CCC(=O)OCC	inactive	–
Cc1cc(=O)[nH]c(=S)[nH]1	inactive	–
O=C(O)CCCCC(=O)O	inactive	–
CCCCCC(=O)O	inactive	–
Nc1ccc2c(c1)C(=O)c1ccccc1C2=O	inactive	–
Cc1cccc(Nc2cc(Cl)nc(SCC(=O)O)n2)c1C	inactive	–
CCCCCCCCCCO	–	152 nM (active)
